This note sets out measurements from PMC10726135, “HNF4α isoforms regulate the circadian balance between carbohydrate and lipid metabolism in the liver”.

Whole data set: some 18,000 sequences, median “log2 normalized intensity” near 0.39, cut for the highest 2% near 6.6. The sample as a whole holds a higher share of the highest values than the screen did.

The target of this assay is T1, HNF4alpha2 (COS-7 nuclear extract) (Homo sapiens, UniProt P41235 1-474).
T1 sequence: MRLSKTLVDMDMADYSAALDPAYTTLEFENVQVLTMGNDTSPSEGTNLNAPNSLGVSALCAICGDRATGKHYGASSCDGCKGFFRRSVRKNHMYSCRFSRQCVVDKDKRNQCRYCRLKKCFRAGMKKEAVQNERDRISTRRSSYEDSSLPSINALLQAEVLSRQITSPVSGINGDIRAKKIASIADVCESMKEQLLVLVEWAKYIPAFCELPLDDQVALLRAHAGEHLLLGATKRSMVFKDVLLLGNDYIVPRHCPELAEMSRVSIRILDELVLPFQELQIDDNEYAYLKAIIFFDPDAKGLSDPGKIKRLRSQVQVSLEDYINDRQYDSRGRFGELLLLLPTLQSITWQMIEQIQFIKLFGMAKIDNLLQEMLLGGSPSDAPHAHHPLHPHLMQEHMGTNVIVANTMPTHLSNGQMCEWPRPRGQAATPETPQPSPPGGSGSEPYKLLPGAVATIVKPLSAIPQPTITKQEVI
As to the kind of experiment: protein-binding microarray; COS-7 nuclear extract on double-stranded Agilent 4x180k PBM; binding buffer, salt, pH and temperature not given in the material; high values mean tight binding. Particulars: chain copies: 2; label: 3' end of strand 1 on the slide; dsDNA, one strand shown. In outline: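 A custom Agilent SurePrint G3 4x180k array, spotted in quadruplicate with ~44,000 test sequences as ~60-nt oligonucleotides made double-stranded, was incubated with nuclear extracts. The extracts came from COS-7 cells transiently transfected by CaPO4 with a human HNF4α isoform expression vector. Bound HNF4α was imaged on an Agilent G2565CA scanner at 2-µm resolution, and the binding signal was taken as Agilent software's background-corrected, normalized gProcessedSignal.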
In the case of “GGGAAGCAGTGAGGGTGGGTTCAAAGGTCAGCCTAGGGAGATTAGAGTATCGGTCGA”, the binding signal was 8.24 log2 normalized intensity.

As for “GGGTGGGGTGCTGCCTTTCCTGTGACTTTTGCCTAGGGAGATTAGAGTATCGGTCGA”, the binding signal was 1.74 log2 normalized intensity.

Take “ACACAATATTATGTTTTGTTATCTGTGCCAGCCTAGGGAGATTAGAGTATCGGTCGA”: the binding signal turned out to be 1.17 log2 normalized intensity.

For the sequence “GTGCTTGGACCTGCTCTGTTTTCTTTCGGTGCCTAGGGAGATTAGAGTATCGGTCGA”, the binding signal was determined as 1.49 log2 normalized intensity.

As for “GGGGACCTTTGGCCTTTACCTGTTACTTATGCCTAGGGAGATTAGAGTATCGGTCGA”, the binding signal was 3.57 log2 normalized intensity.

On to “AAGCCCTTCTTCTGGAGCCTCAGTAAGTTTGCCTAGGGAGATTAGAGTATCGGTCGA”, for which the binding signal amounted to 0.629 log2 normalized intensity.

“TTTCCCTGGTCGACCTCCCCGTCACCCTCCGCCTAGGGAGATTAGAGTATCGGTCGA”: the binding signal is 4.15 log2 normalized intensity.

In the case of “CCAAACAGAACAAAGTCCAGTAAGGACAGTGCCTAGGGAGATTAGAGTATCGGTCGA”, the binding signal was 2.51 log2 normalized intensity.

As to “TCTTTGCCCTCTTGGTATCAGCTTTGAGACGCCTAGGGAGATTAGAGTATCGGTCGA”, the binding signal stood at 1.42 log2 normalized intensity.

Take “TGGACAACTGTACTTTGGACTGGGGACCTGGCCTAGGGAGATTAGAGTATCGGTCGA”: the binding signal amounted to 5.1 log2 normalized intensity.

With “CTGCCTTAGTCCCAGTATGGTCTCAGTAATGCCTAGGGAGATTAGAGTATCGGTCGA”, the binding signal was -0.127 log2 normalized intensity.

As to “GAGTACTTGGACTTTAACCTTTAGATTACTGCCTAGGGAGATTAGAGTATCGGTCGA”, the binding signal was determined as 7.31 log2 normalized intensity.

As to “TTAGATCAGAGGTCTAATTCCCAAGGGTATGCCTAGGGAGATTAGAGTATCGGTCGA”, the binding signal was found to be -0.435 log2 normalized intensity.

With “TAAGCTACTGAAAATGACCTTTGTTCCCTGGCCTAGGGAGATTAGAGTATCGGTCGA”, the binding signal stood at 8.2 log2 normalized intensity.

“TATGTGATCAGATGTGGACAATCATTGTGCGCCTAGGGAGATTAGAGTATCGGTCGA”: the binding signal was found to be 1.53 log2 normalized intensity.

Consider “ACTTCAAAGGGTGTTGTGACTACCTGGTTAGCCTAGGGAGATTAGAGTATCGGTCGA”, for which the binding signal turned out to be 0.524 log2 normalized intensity.

With “AAGCATTTGGAGATTGCCACCTTGGTGAGAGCCTAGGGAGATTAGAGTATCGGTCGA”, the binding signal turned out to be 0.715 log2 normalized intensity.

Turning to “TGTCGTTTGCTTAGTCTTATCTGAGGTGCCGCCTAGGGAGATTAGAGTATCGGTCGA”, the binding signal amounted to 0.932 log2 normalized intensity.

As to “TTCATTCTTTAAGGACCACATCAAAGGTCAGCCTAGGGAGATTAGAGTATCGGTCGA”, the binding signal is 4.7 log2 normalized intensity.

Regarding “CAACTAGGGCAAAGGTTAGCTTGGACAGAGGCCTAGGGAGATTAGAGTATCGGTCGA”, the binding signal was found to be 2.72 log2 normalized intensity.

“CCCAGGTCCAGCCTTTGGGCAGGGGCATCCGCCTAGGGAGATTAGAGTATCGGTCGA”: the binding signal was -0.72 log2 normalized intensity.

As to “GAGGTGGGCCCAGGGTTCTCTGTGACCTTTGCCTAGGGAGATTAGAGTATCGGTCGA”, the binding signal was found to be 6.79 log2 normalized intensity.

Consider “TACTGGGGATGGACTTTGGCCCTCAGCCCAGCCTAGGGAGATTAGAGTATCGGTCGA”, for which the binding signal came to 8.56 log2 normalized intensity.

In the case of “CTTGACGCTAACTTCCAGATCAAAGGACATGCCTAGGGAGATTAGAGTATCGGTCGA”, the binding signal is 0.608 log2 normalized intensity.

“GCCTTGCTGAGGAATTTGGACTTCAGCCCAGCCTAGGGAGATTAGAGTATCGGTCGA”: the binding signal worked out at 6.11 log2 normalized intensity.

With “CGGTCAGCTGCTTGACTTAGTACATGGCCTGCCTAGGGAGATTAGAGTATCGGTCGA”, the binding signal was 0.557 log2 normalized intensity.

For “AAACAATGACCTCTGCACCCTTCCCTGAGTGCCTAGGGAGATTAGAGTATCGGTCGA”, the binding signal was determined as 3.51 log2 normalized intensity.

In the case of “CTTGGCTGTGCTGCCCTTTGCCCTTTGGGAGCCTAGGGAGATTAGAGTATCGGTCGA”, the binding signal turned out to be 7.11 log2 normalized intensity.

Take “GACTCATCTCCAAACGAGACTTTGGACTTTGCCTAGGGAGATTAGAGTATCGGTCGA”: the binding signal amounted to 8.97 log2 normalized intensity.

As to “TCTACACTGCTTACCCTGCAGTGTGACCTTGCCTAGGGAGATTAGAGTATCGGTCGA”, the binding signal was determined as 4.19 log2 normalized intensity.

Take “GTATCTAATCTCAGATATGCTAATTAACCCGCCTAGGGAGATTAGAGTATCGGTCGA”: the binding signal is 1.79 log2 normalized intensity.

For “AATTGACCTTTGATCACTCATGGGCAAGATGCCTAGGGAGATTAGAGTATCGGTCGA”, the binding signal was found to be 5.65 log2 normalized intensity.

Turning to “CACCTTCAGTCACACTGTTTGCGCAAACTAGCCTAGGGAGATTAGAGTATCGGTCGA”, the binding signal is -0.824 log2 normalized intensity.

As to “GGAACCCCACCCCCACGCCCCCCAGCGGAAGCCTAGGGAGATTAGAGTATCGGTCGA”, the binding signal was found to be 7.16 log2 normalized intensity.

With “ACTTTGCCCTTTTTTTCTCTCCCCTTTTAAGCCTAGGGAGATTAGAGTATCGGTCGA”, the binding signal was 2.54 log2 normalized intensity.

In the case of “ATCCCCGCTCCCCTCCCCCACCCGCGGTCCGCCTAGGGAGATTAGAGTATCGGTCGA”, the binding signal came to 6.38 log2 normalized intensity.

As to “CTGGCAGCACCTGAAGAATTTGGACTTTGCGCCTAGGGAGATTAGAGTATCGGTCGA”, the binding signal worked out at 7.7 log2 normalized intensity.

“ACAAATGAGGGGACAAAGTTCGTGGAAAGTGCCTAGGGAGATTAGAGTATCGGTCGA”: the binding signal is 2.91 log2 normalized intensity.

Turning to “CAGAGGCTTCCTCTTTGGTGCAAAGGTCAGGCCTAGGGAGATTAGAGTATCGGTCGA”, the binding signal was determined as 6.86 log2 normalized intensity.

Take “CTGCCCTTCTGACCTCCCAGGGATACTGTGGCCTAGGGAGATTAGAGTATCGGTCGA”: the binding signal was found to be 2.47 log2 normalized intensity.

In the case of “AGCAAAGGTCATCCTGGGCTACCGATATGAGCCTAGGGAGATTAGAGTATCGGTCGA”, the binding signal was determined as 0.737 log2 normalized intensity.

Take “GAGAAGTGAACTTTGCCCTCTCTTTCTGGAGCCTAGGGAGATTAGAGTATCGGTCGA”: the binding signal was found to be 7.55 log2 normalized intensity.

Consider “TGGGGTATCAGGTGGTGATGGTGGGAGGGAGCCTAGGGAGATTAGAGTATCGGTCGA”, for which the binding signal came out at 0.113 log2 normalized intensity.

Consider “CTTTGTGGCAGGAGGAGCTGTTTGACATCCGCCTAGGGAGATTAGAGTATCGGTCGA”, for which the binding signal was 0.0869 log2 normalized intensity.

For “CGAGCATGGCCGCTCCGCGAGGTGAGCCATGCCTAGGGAGATTAGAGTATCGGTCGA”, the binding signal is 0.717 log2 normalized intensity.

With “TCCTTTTGACCACAGTTATCTCCCCAGCTTGCCTAGGGAGATTAGAGTATCGGTCGA”, the binding signal was found to be 2.47 log2 normalized intensity.

“AACTTTGTTTGAGTTCCAAAGTCCATGTTCGCCTAGGGAGATTAGAGTATCGGTCGA”: the binding signal turned out to be 6.61 log2 normalized intensity.

Turning to “GGCATGGGAAGCAGTGAGGGTGGGTTCAAAGCCTAGGGAGATTAGAGTATCGGTCGA”, the binding signal was 0.803 log2 normalized intensity.

For “TGAGACATTTTGTCTTTTCTCCCCTGACTAGCCTAGGGAGATTAGAGTATCGGTCGA”, the binding signal was 2.63 log2 normalized intensity.

Consider “TGAGTAGTGTACGTTGTACCCCACAGGTATGCCTAGGGAGATTAGAGTATCGGTCGA”, for which the binding signal stood at 2.94 log2 normalized intensity.

For the sequence “CAAGAATACGGATTCTTAAGGGCAAAGGTTGCCTAGGGAGATTAGAGTATCGGTCGA”, the binding signal was 5.88 log2 normalized intensity.

In the case of “AAGGGCAGCAGTAACCCCCCAGGAGCGAGTGCCTAGGGAGATTAGAGTATCGGTCGA”, the binding signal came to 3.54 log2 normalized intensity.

Turning to “AGCAGGCAGAGGTCAATGTCCACACCCCAGGCCTAGGGAGATTAGAGTATCGGTCGA”, the binding signal was 4.6 log2 normalized intensity.

As for “CACACTGCAGCAAAACTTTAGGACTTTGAAGCCTAGGGAGATTAGAGTATCGGTCGA”, the binding signal was 3.31 log2 normalized intensity.

Take “CCAGGTTCCAAAGGTCACCCGTATTCCTTAGCCTAGGGAGATTAGAGTATCGGTCGA”: the binding signal came out at 6.63 log2 normalized intensity.

With “CAGTAACTGTCATGGATGACCTCTTTTAGTGCCTAGGGAGATTAGAGTATCGGTCGA”, the binding signal worked out at 3.08 log2 normalized intensity.

“ACCATCCACGGATGCATGATTGCTCTCTACGCCTAGGGAGATTAGAGTATCGGTCGA”: the binding signal worked out at -0.932 log2 normalized intensity.

Consider “GAAGATCGCAGACTTTGGACTCTGCAAGGAGCCTAGGGAGATTAGAGTATCGGTCGA”, for which the binding signal worked out at 5.8 log2 normalized intensity.

Regarding “TGGGCTCCTGCCTTGGAGAAGTGAACTTTGGCCTAGGGAGATTAGAGTATCGGTCGA”, the binding signal was 4.34 log2 normalized intensity.

For the sequence “AGAGCACATTCTTCCATATAACCCTTGAACGCCTAGGGAGATTAGAGTATCGGTCGA”, the binding signal was 3.6 log2 normalized intensity.

In the case of “GCCACCCCCGTTAATTTCTAACCAATGCAGGCCTAGGGAGATTAGAGTATCGGTCGA”, the binding signal came to 0.623 log2 normalized intensity.
